Test [1] concerns the target T1, 3-phosphoinositide-dependent protein kinase 1 (Homo sapiens) (UniProt O15530).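 Also: values are mean inhibition of PDK1.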
T1 sequence (whole entry): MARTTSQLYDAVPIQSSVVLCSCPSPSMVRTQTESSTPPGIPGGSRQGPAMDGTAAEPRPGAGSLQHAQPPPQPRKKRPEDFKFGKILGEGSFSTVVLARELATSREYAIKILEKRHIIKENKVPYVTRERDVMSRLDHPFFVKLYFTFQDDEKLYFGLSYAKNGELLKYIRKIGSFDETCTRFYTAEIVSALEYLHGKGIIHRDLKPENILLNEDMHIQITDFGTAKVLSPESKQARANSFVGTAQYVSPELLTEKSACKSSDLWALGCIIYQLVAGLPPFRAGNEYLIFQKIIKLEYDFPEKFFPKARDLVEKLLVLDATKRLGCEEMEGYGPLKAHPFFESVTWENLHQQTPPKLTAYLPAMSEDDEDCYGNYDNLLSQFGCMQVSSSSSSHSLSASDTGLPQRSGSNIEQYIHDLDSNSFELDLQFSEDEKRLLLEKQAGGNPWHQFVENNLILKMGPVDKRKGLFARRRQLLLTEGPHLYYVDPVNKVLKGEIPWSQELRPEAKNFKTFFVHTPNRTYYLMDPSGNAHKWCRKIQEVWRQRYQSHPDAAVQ
The note with it: at 0.1 µM.

Test [2] addresses cAMP-dependent protein kinase catalytic subunit alpha (Homo sapiens) (UniProt P17612). The note with it: at 0.1 µM.
For test [3] the target is unchanged. Particulars: at 1 µM.
Test [4] addresses Protein kinase C alpha type (Homo sapiens) (UniProt P17252). The note with it: at 0.1 µM.
The target is the same in test [5]. The note with it: at 1 µM.
The target in test [6] is Protein kinase C beta type (Homo sapiens) (UniProt P05771). The note with it: at 0.1 µM.
Protein kinase C beta type (Homo sapiens), sequence (P05771 2-671 limits assumed): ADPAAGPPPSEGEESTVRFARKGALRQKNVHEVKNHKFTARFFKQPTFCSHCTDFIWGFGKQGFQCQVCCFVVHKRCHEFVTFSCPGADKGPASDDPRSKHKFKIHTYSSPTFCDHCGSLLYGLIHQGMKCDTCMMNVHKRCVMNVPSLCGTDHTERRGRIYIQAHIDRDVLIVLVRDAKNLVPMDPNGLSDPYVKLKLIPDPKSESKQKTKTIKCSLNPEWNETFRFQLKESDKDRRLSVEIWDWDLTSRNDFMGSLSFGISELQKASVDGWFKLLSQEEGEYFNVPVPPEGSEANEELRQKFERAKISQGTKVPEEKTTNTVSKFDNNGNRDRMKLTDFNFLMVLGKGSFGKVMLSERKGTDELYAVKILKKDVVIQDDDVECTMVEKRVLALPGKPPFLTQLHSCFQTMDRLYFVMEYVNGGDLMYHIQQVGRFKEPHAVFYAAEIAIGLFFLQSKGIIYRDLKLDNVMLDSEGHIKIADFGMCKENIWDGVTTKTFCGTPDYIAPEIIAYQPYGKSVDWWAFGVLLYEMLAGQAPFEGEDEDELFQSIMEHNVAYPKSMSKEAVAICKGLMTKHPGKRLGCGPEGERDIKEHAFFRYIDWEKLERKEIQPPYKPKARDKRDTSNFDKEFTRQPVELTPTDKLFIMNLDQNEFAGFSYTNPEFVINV
Test [7] has the same target. The note with it: at 1 µM.
The target of test [8] is Protein kinase C eta type (Homo sapiens) (UniProt P24723). The note with it: at 0.1 µM.
Protein kinase C eta type (Homo sapiens), sequence (P24723 whole entry): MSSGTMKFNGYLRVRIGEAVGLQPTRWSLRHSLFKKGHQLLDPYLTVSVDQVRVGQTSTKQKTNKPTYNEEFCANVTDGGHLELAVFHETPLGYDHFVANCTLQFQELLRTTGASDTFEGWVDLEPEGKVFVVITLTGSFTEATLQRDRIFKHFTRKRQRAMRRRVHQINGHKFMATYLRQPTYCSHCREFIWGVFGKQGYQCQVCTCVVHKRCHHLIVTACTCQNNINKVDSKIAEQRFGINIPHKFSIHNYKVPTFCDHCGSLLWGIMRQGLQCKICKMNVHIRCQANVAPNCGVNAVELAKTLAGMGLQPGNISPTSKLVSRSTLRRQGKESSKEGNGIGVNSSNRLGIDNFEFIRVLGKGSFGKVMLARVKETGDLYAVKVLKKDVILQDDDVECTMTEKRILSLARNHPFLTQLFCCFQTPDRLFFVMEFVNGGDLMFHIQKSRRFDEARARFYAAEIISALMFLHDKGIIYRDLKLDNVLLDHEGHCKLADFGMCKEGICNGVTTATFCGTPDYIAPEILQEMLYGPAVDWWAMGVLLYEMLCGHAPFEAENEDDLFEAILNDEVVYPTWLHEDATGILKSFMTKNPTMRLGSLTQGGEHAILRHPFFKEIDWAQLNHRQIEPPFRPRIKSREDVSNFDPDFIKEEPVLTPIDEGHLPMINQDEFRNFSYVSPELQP
Test [9] shares this target. The note with it: at 1 µM.
The target in test [10] is Protein kinase C gamma type (Homo sapiens) (UniProt P05129). Particulars: at 0.1 µM.
Test [11] shares this target. Particulars: at 1 µM.
For test [12], the target named is T2, Protein kinase C iota type (Homo sapiens) (UniProt P41743).
T2 sequence (whole entry): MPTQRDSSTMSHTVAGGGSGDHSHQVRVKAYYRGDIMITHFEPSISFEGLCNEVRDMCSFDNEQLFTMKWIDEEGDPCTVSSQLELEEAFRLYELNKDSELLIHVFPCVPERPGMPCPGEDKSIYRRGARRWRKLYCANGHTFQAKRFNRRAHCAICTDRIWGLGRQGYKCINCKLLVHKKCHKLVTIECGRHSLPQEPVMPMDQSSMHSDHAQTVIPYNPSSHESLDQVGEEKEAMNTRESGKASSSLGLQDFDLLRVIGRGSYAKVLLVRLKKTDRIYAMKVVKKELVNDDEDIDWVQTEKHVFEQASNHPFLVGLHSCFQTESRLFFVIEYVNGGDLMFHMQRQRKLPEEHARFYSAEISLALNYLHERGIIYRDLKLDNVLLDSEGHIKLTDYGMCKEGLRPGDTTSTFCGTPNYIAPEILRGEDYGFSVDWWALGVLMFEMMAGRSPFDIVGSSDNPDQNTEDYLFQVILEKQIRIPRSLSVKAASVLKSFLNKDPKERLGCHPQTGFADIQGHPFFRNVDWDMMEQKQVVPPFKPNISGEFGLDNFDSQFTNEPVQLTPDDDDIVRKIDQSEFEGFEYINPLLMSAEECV
Particulars: at 0.1 µM.

In test [13] the target is T2, Protein kinase C iota type (Homo sapiens). The note with it: at 1 µM.
Test [14] concerns the target Protein kinase C theta type (Homo sapiens) (UniProt Q04759). Particulars: at 0.1 µM.
Test [15] has the same target. The note with it: at 1 µM.
The target in test [16] is Protein kinase C beta type (Homo sapiens) (UniProt P05771). The note with it: at 0.1 µM. This is another data set of the same source.
The target is the same in test [17]. Particulars: at 1 µM. This is another data set of the same source.
The target of test [18] is T3, Serine/threonine-protein kinase D1 (Homo sapiens) (UniProt Q15139).
T3 sequence (whole entry): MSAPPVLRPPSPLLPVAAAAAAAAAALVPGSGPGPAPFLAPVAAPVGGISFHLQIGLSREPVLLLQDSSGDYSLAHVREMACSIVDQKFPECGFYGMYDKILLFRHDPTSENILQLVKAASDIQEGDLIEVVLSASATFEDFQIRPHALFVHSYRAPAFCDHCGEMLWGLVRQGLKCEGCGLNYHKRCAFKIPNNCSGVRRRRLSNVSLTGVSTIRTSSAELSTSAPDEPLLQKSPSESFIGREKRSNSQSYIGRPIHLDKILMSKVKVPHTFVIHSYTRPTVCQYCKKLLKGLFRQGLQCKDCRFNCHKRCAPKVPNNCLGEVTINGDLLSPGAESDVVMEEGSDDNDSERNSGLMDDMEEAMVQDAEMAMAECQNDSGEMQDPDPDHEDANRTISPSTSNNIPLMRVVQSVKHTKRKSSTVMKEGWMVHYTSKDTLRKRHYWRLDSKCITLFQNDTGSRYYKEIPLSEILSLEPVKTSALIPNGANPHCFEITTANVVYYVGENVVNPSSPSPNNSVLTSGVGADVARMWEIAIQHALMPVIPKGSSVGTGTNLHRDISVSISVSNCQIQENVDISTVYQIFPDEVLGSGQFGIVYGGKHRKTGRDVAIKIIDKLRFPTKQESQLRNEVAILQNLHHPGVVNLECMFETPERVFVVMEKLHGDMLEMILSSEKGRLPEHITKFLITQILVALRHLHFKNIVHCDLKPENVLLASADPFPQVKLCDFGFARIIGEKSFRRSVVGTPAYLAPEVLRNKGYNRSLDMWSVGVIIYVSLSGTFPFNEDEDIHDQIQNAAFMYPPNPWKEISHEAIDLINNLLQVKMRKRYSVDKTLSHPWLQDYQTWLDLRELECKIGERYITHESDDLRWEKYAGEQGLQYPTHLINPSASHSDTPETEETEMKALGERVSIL
The note with it: at 0.1 µM.

The target in test [19] is T3, Serine/threonine-protein kinase D1 (Homo sapiens). The note with it: at 1 µM.
For test [20], the target named is T4, Serine/threonine-protein kinase D2 (Homo sapiens) (UniProt Q9BZL6).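 Also: reported percent inhibition values are means, part of the GSK PKIS kinase panel screen.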
T4 sequence (whole entry): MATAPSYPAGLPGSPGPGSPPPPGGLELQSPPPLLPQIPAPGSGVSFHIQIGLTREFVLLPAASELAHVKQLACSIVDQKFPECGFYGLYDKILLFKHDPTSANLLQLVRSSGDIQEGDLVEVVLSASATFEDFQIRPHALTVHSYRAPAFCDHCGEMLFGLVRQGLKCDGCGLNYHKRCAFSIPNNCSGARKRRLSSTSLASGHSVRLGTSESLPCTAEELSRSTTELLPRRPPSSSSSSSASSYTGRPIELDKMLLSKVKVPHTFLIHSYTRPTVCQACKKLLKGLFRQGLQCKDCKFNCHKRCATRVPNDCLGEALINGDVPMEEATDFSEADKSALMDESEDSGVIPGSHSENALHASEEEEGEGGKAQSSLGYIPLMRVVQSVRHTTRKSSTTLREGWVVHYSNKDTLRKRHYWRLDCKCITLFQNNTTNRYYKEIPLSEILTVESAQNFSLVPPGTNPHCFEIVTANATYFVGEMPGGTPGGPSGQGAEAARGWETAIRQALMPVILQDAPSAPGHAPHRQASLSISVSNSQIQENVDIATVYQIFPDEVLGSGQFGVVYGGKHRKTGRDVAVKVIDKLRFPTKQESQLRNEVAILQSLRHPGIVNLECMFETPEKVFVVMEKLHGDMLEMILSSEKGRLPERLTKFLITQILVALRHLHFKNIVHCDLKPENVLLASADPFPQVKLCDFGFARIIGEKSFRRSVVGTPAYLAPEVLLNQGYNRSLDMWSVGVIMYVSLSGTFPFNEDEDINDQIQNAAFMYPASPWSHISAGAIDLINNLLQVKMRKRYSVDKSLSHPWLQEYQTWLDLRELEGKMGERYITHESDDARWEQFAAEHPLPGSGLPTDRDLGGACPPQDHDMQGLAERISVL
The note with it: at 0.1 µM.

Protein kinase C theta type (Homo sapiens), sequence (Q04759 whole entry, looked up): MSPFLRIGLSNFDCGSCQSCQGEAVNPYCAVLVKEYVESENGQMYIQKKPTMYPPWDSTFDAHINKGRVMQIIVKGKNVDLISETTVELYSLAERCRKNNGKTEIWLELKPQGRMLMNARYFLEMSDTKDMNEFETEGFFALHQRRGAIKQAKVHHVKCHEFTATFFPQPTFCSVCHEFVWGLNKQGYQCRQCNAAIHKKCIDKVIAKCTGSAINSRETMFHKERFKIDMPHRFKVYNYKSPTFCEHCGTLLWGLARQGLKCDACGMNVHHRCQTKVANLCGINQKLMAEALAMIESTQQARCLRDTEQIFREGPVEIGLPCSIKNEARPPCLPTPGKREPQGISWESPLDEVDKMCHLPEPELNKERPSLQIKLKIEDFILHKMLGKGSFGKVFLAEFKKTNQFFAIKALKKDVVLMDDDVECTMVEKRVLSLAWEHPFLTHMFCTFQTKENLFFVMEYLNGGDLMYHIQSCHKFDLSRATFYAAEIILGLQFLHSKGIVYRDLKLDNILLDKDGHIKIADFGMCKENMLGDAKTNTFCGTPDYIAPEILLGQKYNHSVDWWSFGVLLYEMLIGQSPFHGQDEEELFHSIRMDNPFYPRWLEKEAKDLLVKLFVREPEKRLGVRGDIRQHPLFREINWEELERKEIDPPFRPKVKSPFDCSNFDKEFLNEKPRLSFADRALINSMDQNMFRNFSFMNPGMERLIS

A word on the inhibition: it is the change of the read-out against control, counted positive when it falls. As to `COc1ccc2ncnc(Nc3ccc(OCc4ccccc4)cc3)c2c1`, the inhibition in test [1] was 1.04%; in [2] it was 2.11%; in test [3], 1.43%; in test [4], -0.06%; in test [5], 1.22%; in test [6] it was 0.57%. Besides, the inhibition is 2.16% in test [7]; -0.44% in [8]; -0.65% in [9]; 0.01% in [10]; 5.03% in test [11]; 0.61% in test [12]. For the same molecule, the inhibition in [13] was -0.95%; in test [14], 1.21%; in [15], 1.19%; in [16], 0.9%; in [17] it was 1.9%; in [18] it was 3.89%. Also, the figures for the inhibition in test [19] and in test [20] were 3.35% and 0.24%, respectively.
`CN1CCN(C(=O)c2ccc(NC(=O)Nc3ccc(N(C)c4ccnc(Nc5ccc(CS(C)(=O)=O)cc5)n4)cc3)cc2)CC1`: the inhibition in [1] is 1.6%; in test [2], 1.2%; in test [3], 4.5%; in [4] it was -0.39%; in test [5] it was 0.75%; in [6] it was 0.01%. The inhibition in test [7] was 2.15%; in test [8], 3.18%; in [9] it was 2.34%; in test [10], 2.19%; in test [11], 2.89%; in [12], -0.67%. Besides, the inhibition in test [13] was -0.1%; in [14] it was 1.17%; in test [15], 1.43%; in test [16], 1.51%; in test [17], 2.4%; in test [18], 2.19%. Also, the inhibition was 6.28% in test [19] and 2.12% in test [20].
`COc1cccc(-n2nc(C)c3c(N/N=C(\C)c4ccncc4)ncnc32)c1`: the inhibition in test [1] is 2.62%; in test [2] it was 0.69%; in test [3] it was -0.34%; in [4] it was -0.84%; in test [5], -1.11%; in [6], 0.03%. Moreover, the inhibition in test [7] was -2.45%; in [8] it was -0.66%; in [9] it was -5.32%; in test [10], 1.51%; in test [11] it was -0.03%; in test [12], -1.18%. Besides, the inhibition in test [13] was -0.8%; in test [14], -0.03%; in [15], -0.11%; in test [16] it was 0.75%; in test [17], 0.46%; in test [18], 0.01%. In addition, the results for the inhibition in [19] and in test [20] were 0.3% and 0.82%, respectively.
For `CCS(=O)(=O)c1ccc(OC)c(Nc2ncc(-c3cccc(OC)c3)o2)c1`, the inhibition in test [1] worked out at 1.14%; in test [2] it was 1.07%; in [3], 1.26%; in test [4] it was 1.39%; in [5], 5.21%; in test [6], 0.07%. For the same molecule, the inhibition is -1.05% in test [7]; -0.85% in test [8]; 1.66% in test [9]; 2.11% in test [10]; 3.87% in test [11]; 1.8% in test [12]. Besides, the inhibition amounted to 3.38% in [13]; 1.22% in [14]; 0.3% in [15]; 0.6% in test [16]; 2.93% in test [17]; 2.32% in test [18]. The inhibition was determined as 4.41% in test [19] and 2.35% in test [20].
For `NC(=O)c1cccc(Nc2nccc(Nc3cccc(F)c3)n2)c1`, the inhibition in test [1] is -1.35%; in test [2], 1.44%; in test [3], 0.76%; in test [4] it was 0.15%; in [5], 4.54%; in test [6], -2.22%. The inhibition in test [7] is -5.72%; in test [8], 1.84%; in test [9], 2.62%; in test [10] it was 2.94%; in test [11], 4.93%; in [12], -0.38%. In addition, the inhibition in test [13] is -1.03%; in test [14], 0.79%; in test [15] it was 0.72%; in test [16], 2.1%; in [17], 4.84%; in [18] it was 1.93%. Besides, the inhibition in test [19] stood at 4.25%; in test [20], 0.71%.
Consider `O=C(Nc1ccc(Oc2ccc3[nH]c(NC(=O)c4ccco4)nc3c2)cc1)Nc1cc(C(F)(F)F)ccc1F`, for which the inhibition in test [1] is 2.37%; in test [2], -0.33%; in test [3] it was 0.09%; in [4], -3.29%; in test [5] it was -2.22%; in test [6] it was -0.09%. In addition, the inhibition in test [7] is -1.32%; in [8] it was 1.15%; in test [9], -0.71%; in [10], 2.16%; in [11] it was 2.22%; in test [12], 0.86%. Moreover, the inhibition in [13] was -0.83%; in test [14], -0.73%; in test [15] it was 1.78%; in test [16], 0.05%; in test [17] it was 1.61%; in test [18] it was -3.35%. Also, the inhibition was -2.46% in test [19] and -3.46% in [20].

The values are drawn from ChEMBL document CHEMBL1961873, “Compounds: GSK PKIS; Assays: Nanosyn kinase panel” (2012).
